aSyn 5UTR act: Activators via SNCA 5'UTR binding, MLPCN; 7.1% of 300,000 active; alpha-synuclein 5'UTR reporter, activators screen; activity score, % (tested at 7.5 µM), hits read low; in the data active = activity score below about -60%
* marks the source's active call; other numbers are inactive results. These entries were drawn from the full list.

SMILES | aSyn 5UTR act
Cc1ccccc1Nc1n[nH]c(C)c1[N+](=O)[O-] | -65*
CCOc1nc(C)ccc1-c1noc(-c2ccco2)n1 | -79*
COc1ccc(/C=N/Nc2ccc(C(=O)O)cc2)c(OC)c1OC | -118*
Cc1cccnc1NC(=O)/C=C/c1ccc2c(c1)OCO2 | -151*
Cc1cccnc1Nc1nc(-c2ccccc2)cs1 | -128*
Cc1ccc2nc(-c3ccc(SCC(=O)Nc4ccc5c(c4)OCCO5)nc3)[nH]c2c1 | -327*
O=C(Nc1cccc(N2CCCC2)c1)c1cccs1 | -66*
CC1CCc2c(sc3ncn(CCO)c(=O)c23)C1 (stereo unspecified) | -116*
COc1ccc(CNC(=O)c2ccc(C(C)(C)C)cc2)cc1 | -126*
COc1ccc(NC(=O)c2ccc3nc[nH]c3c2)cc1 | -81*
Cc1cc(NC(=O)CCC2CCCC2)no1 | -65*
O=C(NCc1csc(-c2ccccc2)n1)c1cc(F)cc2c1OCOC2 | -113*
COc1ccc(-c2cc(C(=O)Nc3ccc(C)c(N)c3)c3ccccc3n2)cc1 | -82*
COc1ccccc1NC(=O)/C=C/c1ccc2c(c1)OCO2 | -167*
CCCn1c(N2CCN(CC(=O)c3c(C)n(C)c4ccc(OC)cc34)CC2)nc2c1c(=O)[nH]c(=O)n2C | 63
C(=N\Nc1nc(-c2ccccc2)cs1)/c1ccco1 | -351*
Cn1cc(/C=N/n2cnc3scc(-c4ccccc4)c3c2=O)c2ccccc21 | 66
COc1ccc(NC(=O)C2C(=O)N(CCO)C3(C)CC2c2ccccc2O3)cc1 (stereo unspecified) | -103*
CC1(C)COC(c2coc3ccccc3c2=O)OC1 | -97*
COC(c1ccccc1)c1nnc(CCC(=O)N(C)Cc2cccc(-n3cccn3)c2)o1 (stereo unspecified) | -72*
COc1ccc(-c2cc3ccc(OCC(C)=O)cc3oc2=O)cc1OC | -125*
Cn1cc(CCNC(=O)c2ccc3nc(Cc4ccccc4F)oc3c2)cn1 | -116*
CCOc1c(Br)cc(CNc2ccc3c(c2)OCCO3)cc1OC | 97
c1ccc(-c2cnnc(N3CCOCC3)n2)cc1 | -110*
CNC(=O)c1csc(-c2ccc(C)cc2)n1 | -81*
SMILES | aSyn 5UTR act
O=C(/C=C/c1ccc2c(c1)OCCCO2)c1ccc2ccccc2c1O | -158*
COC(=O)c1c(NC(=O)c2ccc([N+](=O)[O-])o2)sc2c1CCN(C(C)C)C2 | 105
CC(C)CCNC(=O)C(=O)Nc1ccccc1 | -155*
COc1ccc(/C=C(\C#N)c2nc3ccc(C)cc3[nH]2)cc1Oc1ccc(C(F)(F)F)cc1[N+](=O)[O-] | -85*
O=C(CNC(=S)NC(=O)c1ccco1)c1ccccc1 | -80*
O=C(Nc1ccc(Br)cc1)c1ccccc1Br | -200*
CN(C)c1ccc(C(O)Cc2nc3ccccc3n2C)cc1 (stereo unspecified) | -97*
Cc1oc(C(C)(C)C)cc1C(=O)Nc1ccc2c(c1)OCCO2 | -179*
COc1ccc(C(=O)CNc2ccccc2Br)cc1 | -181*
COc1cccc(C(=O)Nc2cccc(SC)c2)c1 | -156*
O=C(Nc1ccc(NC(=O)c2cccs2)cc1)c1cccs1 | -141*
O=C1c2cccc3c(N4CCCCC4)ccc(c23)C(=O)N1CCO | -120*
O=C(CSc1ccccn1)Nc1ccc2c(c1)C(=O)c1ccccc1C2=O | -68*
OC1CCCN(c2c3c(nc4cc(-c5cccc(F)c5)nn24)CCCC3)C1 (stereo unspecified) | -99*
CN(C)c1ccc(NC2=C(Cl)C(=O)c3ccccc3C2=O)cc1 | -116*
COc1ccc(/C=N/NC(=S)Nc2ccccc2)cc1 | -72*
O=C(Nc1cccc([N+](=O)[O-])c1)c1ccn[nH]1 | -106*
Cc1ccc(NC(=O)Cn2nnc(-c3ccccc3NC(=O)c3cccs3)n2)cc1 | 67
Cc1nn(-c2nc3ccccc3s2)c(N)c1-c1ccccc1 | -224*
CCOC(=O)c1c(SCC(=O)Nc2nccs2)nc(C)c(C)c1C | -68*
Cc1ccc2c(c1)c1nc3ccccc3nc1n2C | -90*
COc1cc(/C=N/NC(=O)c2ccc(O)cc2)ccc1OCC(=O)Nc1cccc([N+](=O)[O-])c1 | -82*
Cc1ccsc1/C=N/n1cnc2sc(C)c(C)c2c1=O | -101*
C/C(=N/N=C/c1ccc(N(C)C)cc1)c1ccccc1 | -160*
Cc1cccc(N/N=C2/COC(C)(C)CC2=O)c1 | -101*
SMILES | aSyn 5UTR act
O=C(NCCCN1CCOCC1)c1sc2cc(F)ccc2c1Cl | -62*
COc1ccc(-c2noc(CSc3ccccc3)n2)cc1OC | -114*
CC1CCC/C(=N\NC(=O)Nc2ccccc2)C1 (stereo unspecified) | -142*
C/C(=N\Nc1nc2ccccc2[nH]1)c1cc2ccccc2o1 | -138*
CCN(CC)c1ccc(NC(=O)Nc2ccccc2)cc1 | -137*
Cc1nnc(SCC(=O)Nc2sc3c(c2C#N)CCCCC3)n1N | -74*
CCCC(=O)c1ccc(-c2ccccc2)cc1 | -70*
Cc1ccnc(NC(=O)c2cccs2)c1 | -118*
COc1ccc(-c2cc(C(F)(F)F)nc(S(C)(=O)=O)n2)cc1 | -103*
Cc1ccsc1/C=N/Nc1nc2ccccc2[nH]1 | -213*
Oc1ccc(/C=N\Nc2nncc(-c3ccccc3)n2)cc1 | -174*
